# PI5P4Ka inh – qHTS for Inhibitors of phosphatidylinositol 5-phosphate 4-kinase (PI5P4K). actives 1.2% (n = 330,000). Phosphatidylinositol 5-phosphate 4-kinase type-2 alpha (Homo sapiens), P48426. PI5P4Kalpha enzyme, ADP-Glo luminescence, 60 min; hits give low values. max response, %; active = max response of -50% or lower; inconclusive = between -30% and -50%; inactive = -30% or higher; also: value at the top dose of about 77 µM; % is scaled to controls: 0 for no effect and ±100 for the full control effect
#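 Human PI5P4Kalpha with substrate in 0.038 M HEPES pH 7.4, 0.28 mM EGTA, 0.1% CHAPS, 5% DMSO; reaction started with 5 microM ATP (final), 60 min at room temperature. ADP formed read by ADP-Glo luminescence.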
# HP1b binding inh – HTS for Inhibitors of HP1-beta Chromodomain Interactions with Methylated Histone Tails | AID 540317, 2011 | AlphaScreen HP1-beta / biotin-H3K9me3 peptide binding | actives 0.56% (n = 390,000) | Potency, µM (titrated, usually from 114 µM), for the others: at the highest dose activity change, negative = inhibition, hits mostly inhibitors; also: potency is read from the fitted curve at half-maximal effect; nearly all actives have a fitted effect of over 70% in size
# Target sequence (P83916 whole entry, looked up): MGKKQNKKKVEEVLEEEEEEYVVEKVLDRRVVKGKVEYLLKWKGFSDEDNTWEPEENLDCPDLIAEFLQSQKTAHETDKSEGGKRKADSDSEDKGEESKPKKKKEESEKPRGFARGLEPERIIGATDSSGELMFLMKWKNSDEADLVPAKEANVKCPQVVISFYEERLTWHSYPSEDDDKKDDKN
#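 HP1-beta protein (50 nM final) preincubated 30 min at room temperature with biotinylated H3(1-18)K9me3 peptide (50 nM) in PBS pH 7.4, 0.01% Tween-20, then compound added for 30 min. AlphaScreen streptavidin donor/nickel chelate acceptor beads (10 ug/mL final), 30 min dark, luminescence read.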
# G9a block – qHTS Assay for Inhibitors of Histone Lysine Methyltransferase G9a. G9a H3K9 monomethylation, AlphaScreen, 2 h. AID 504332, 2011. actives 8.8% (n = 350,000). Potency, µM (doses to about 102 µM), for inactives: at the highest dose activity, negative = inhibition, hits mostly inhibitors. Histone-lysine N-methyltransferase EHMT2 (Homo sapiens), Q96KQ7; also: potency is read from the fitted curve at half-maximal effect; % is scaled to controls: 0 for no effect and ±100 for the full control effect; nearly all actives have a fitted effect of over 75% in size
# Target sequence (Q96KQ7 913-1193 limits assumed): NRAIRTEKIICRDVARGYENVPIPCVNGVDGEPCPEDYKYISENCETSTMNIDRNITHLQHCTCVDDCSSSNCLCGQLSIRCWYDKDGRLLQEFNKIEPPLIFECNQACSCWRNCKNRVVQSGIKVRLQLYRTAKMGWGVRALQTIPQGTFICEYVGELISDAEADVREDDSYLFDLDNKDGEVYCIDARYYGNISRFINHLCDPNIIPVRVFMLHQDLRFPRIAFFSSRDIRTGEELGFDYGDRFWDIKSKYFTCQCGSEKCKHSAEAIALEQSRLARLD
#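 Signal arises when biotinylated H3K9 peptide, once monomethylated, bridges streptavidin donor and antibody-captured acceptor beads. Enzyme at 20 nM was preincubated 15 min with test compounds; peptide 500 nM and SAM 20 uM then reacted for 2 h.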
# BAZ2B block – qHTS Assay for Inhibitors of BAZ2B | AID 504333, 2011 | actives 4.4% (n = 360,000) | AlphaScreen BAZ2B-H3K14Ac peptide displacement | Bromodomain adjacent to zinc finger domain protein 2B (Homo sapiens), Q9UIF8 | Potency, µM (series often up to 114 µM), inactives show at the highest dose activity change, negative = inhibition, most hits filed as inhibitors; also: potency is read from the fitted curve at half-maximal effect; % is scaled to controls: 0 for no effect and ±100 for the full control effect; nearly all actives have a fitted effect of over 60% in size
#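 Inhibition is scored as reduced AlphaScreen emission. The BAZ2B/b-H3(5-23)K14Ac complex (50 nM each) in PBS pH 7.4, 0.01% Tween-20 meets compound (up to 110 uM) for 30 min at RT before bead addition.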
# JMJD2A Tudor inh – qHTS Assay for Inhibitors of JMJD2A-Tudor Domain. Lysine-specific demethylase 4A (Homo sapiens), O75164. AlphaScreen JMJD2A-Tudor / H3K4me3 peptide binding. Potency, µM (series often up to 114 µM), without a hit: at the top dose activity change, negative = inhibition, actives largely listed as inhibitors. AID 504339, 2011. actives 4.4% (n = 390,000); also: potency is read from the fitted curve at half-maximal effect; % is scaled to controls: 0 for no effect and ±100 for the full control effect; nearly all actives have a fitted effect of over 50% in size
# L3MBTL1 block – qHTS Assay for the Inhibitors of L3MBTL1; Lethal(3)malignant brain tumor-like protein 1 (Homo sapiens), Q9Y468; AlphaScreen L3MBTL1–H3K9me1 peptide binding; Potency, µM (titrated, usually from 57.1 µM), without a hit: top-dose activity, negative = inhibition, hits mostly inhibitors; actives 0.66% (n = 230,000); AID 485360, 2010; also: potency is read from the fitted curve at half-maximal effect; % is scaled to controls: 0 for no effect and ±100 for the full control effect; nearly all actives have a fitted effect of over 60% in size
#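 Read-out is AlphaScreen signal from streptavidin donor and nickel chelate acceptor beads (10 ug/mL final each) bridging L3MBTL1 (50 nM) and biotinylated K9-monomethylated H3(1-15) peptide (75 nM), after 30 min compound exposure at room temperature.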
# * hit, by the source's call; ? = inconclusive; · = no result given; [ ] = remark or other dose. Hits are enriched below; roughly 11% of the tested compounds scored in any of these assays. Unless noted, calls follow the shape of the dose curve; as a rule, active = well fitted inhibition curve with a large enough effect; inconclusive = small, poorly fitted or top-dose-only effect; inactive = no such curve, though single readings can be large or run the other way.
SMILES,PI5P4Ka inh,HP1b binding inh,G9a block,BAZ2B block,JMJD2A Tudor inh,L3MBTL1 block
CCCCCOc1ccc(NC(=O)Cc2csc(C)n2)cc1,·,57.2%,6.5%[59 µM],0.1%,-7.2%,·
CCC(CC)N1CCN(C(=O)c2cccc(Cl)c2)CC1,-1.6,?,7.94µM*,56.2µM*,20µM*,0.5%
Cc1ccc(/C=N/n2c(C)nnc2C)s1,-6.5,?,?,-4.4%,-20.6%[57.1 µM],8.7%
O=C(O)C1OC(C(=O)O)C(C(=O)O)C1C(=O)O (stereo not drawn),-0.5,-13.1%,·,·,20µM*,·
CCOc1ccc(CNc2ccc3c(c2)ncn3C(C)(C)C)cc1,3.5,-30.8%,79.4µM*,?,?,·
N#Cc1ccccc1NS(=O)(=O)c1ccc(N2CCCCS2(=O)=O)cc1,·,30.8%,5.8%[12.7 µM],-9.6%,-4.6%,·
COc1ccc(NC(=O)c2oc3ccc(S(=O)(=O)N(C)C4CCCCC4)cc3c2C)cc1Cl,·,13.9%,5.1%[59 µM],-2.2%,-11.9%,·
NC(=S)n1[nH]c(-c2ccc([N+](=O)[O-])cc2)c(N=Nc2cccc([N+](=O)[O-])c2)c1=O,?,?,11.2µM*,39.8µM*,44.7µM*,?
COc1cc(C2C(C#N)=C(N)Oc3cc(O)ccc32)cc2c1OCO2 (stereo not drawn),-8.7,?,-2.0%[59 µM],-11.1%,1.5%[11.4 µM],-7.8%
Cc1cc(C)c(Nc2n[nH]c(=S)s2)cc1C,-90.3*,·,·,·,·,·
O=C(CCCCCn1c(=O)c2sccc2n(Cc2ccccc2Cl)c1=O)NCc1ccc2c(c1)OCO2,·,48.6%,2.2%[59 µM],-0.1%,6.8%,·
CCn1cnc2cc(NCc3ccc(N(C)C)cc3)ccc21,1.4,31.6µM*,11.2µM*,10µM*,10µM*,·
CCOc1ccc2nc(N(CCN(C)C)C(=O)c3ccc4c(c3)CCCC4)sc2c1,1.2,-15.3%,39.8µM*,?,35.5µM*,·
Clc1ccccc1Nc1ncnc2c1nc1n2CCCCC1,·,42.8%,-6.0%[59 µM],?,-13.9%,·
Cc1ccc(S(=O)(=O)N(C)C(C)CCc2ccco2)cc1 (stereo not drawn),-16.1,23.3%,12.3%[12.7 µM],6.7%,1.7%,3.0%
Cc1ccc2oc(=O)c3cc(C(=O)Nc4ccc(F)cc4F)sc3c2c1,·,35.9%,11.8%[59 µM],-4.4%,4.7%,·
O=S(=O)(Cc1ccc(Cl)cc1)N1CCN(c2ncccn2)CC1,0.8,31.7%,4.7%,-9.6%,-8.0%,·
NC(=O)c1cc(-c2csc(-c3cccnc3)n2)ccc1O,-3.6,31.0%,31.6µM*,-22.2%,-14.4%,·
Cc1cc(=O)n2[nH]c(NC(=O)c3cccc(Cl)c3)nc2n1,·,20.2%,?,-29.6%,-35.8%,·
Cc1nc2cnc(N3CCOCC3)nc2n(Cc2ccc(F)cc2)c1=O,·,·,-1.1%[0.501 µM],·,·,·
CC1(C)N(O)CC(c2cccs2)=[N+]1[O-],·,-23.4%,-36.3%[12.7 µM],50.1µM*,28.2µM*,·
Cc1cc(C)c(NC(=O)CSc2nnc(Cc3cccn3C)n2-c2ccc(F)cc2)c(C)c1,·,-17.1%,44.7µM*,?,?,-12.7%
CCC(=O)Nc1nnc2n1CCS2,·,-6.3%[57 µM],25.1µM*,-12.9%,20µM*,·
O=C(O)CCc1ccc(-c2ccccc2)n1NC(=O)c1sc2ccccc2c1Cl,-1.9,-21.4%,50.1µM*,?,4.0%[57.1 µM],·
CCCCN1C(=O)c2[nH]nc(-c3ccccc3O)c2C1c1ccc(OCc2ccccc2)cc1 (stereo not drawn),·,16.8%,-32.6%[59 µM],?,?,·
SMILES,PI5P4Ka inh,HP1b binding inh,G9a block,BAZ2B block,JMJD2A Tudor inh,L3MBTL1 block
CCCN1C(=O)c2ccccc2NC1c1ccc(OC)c(COc2ccc([N+](=O)[O-])c(C)c2)c1 (stereo not drawn),·,-20.0%[57 µM],·,·,?,·
Cc1noc(NS(=O)(=O)c2ccc(NC(=O)/C=C/c3ccc(Br)cc3)cc2)c1C,0.3,-20.8%,?,-35.1%,-31.9%,·
CC(=O)NN1C(=O)/C(=C\c2ccccc2)SC1=S,-13.9,25.3%,11.9%,-28.5%,-26.1%,-3.8%
COc1cccc(N=Cc2c[nH][nH]c2=O)c1,-7.7,-10.8%,·,-8.9%,56.2µM*,-1.6%
FC(F)(F)c1ccc(-c2n[nH]c(=S)o2)nc1,-22.8,66.5%,39.8µM*,-12.8%,0.0%,11.0%
O=C(NC(=S)N(CC1CCC1)CC1CCCO1)c1cccc([N+](=O)[O-])c1 (stereo not drawn),0.5,-4.2%,50.1µM*,?,-35.0%,?
COC(=O)Cn1cc(C#N)c2ccccc21,6.1,16.8%,10µM*,0.4%,-8.3%,-7.0%
C=CCOC(=O)C1=C(C)NC(C)=C(C(=O)OCC=C)C1c1ccco1,0.5,27.1%,?,?,-9.6%,4.4%
CCCN(C(=O)COC(=O)CSc1ccc([N+](=O)[O-])cc1)C1CCS(=O)(=O)C1 (stereo not drawn),?,?,21.7%[12.7 µM],-3.0%,56.2µM*,1.4%
CN(C)C(=S)NC(=O)C(c1ccccc1)c1ccccc1,5.5,33.8%,79.4µM*,-22.9%,-1.4%,-4.9%[11.4 µM]
CC1=C(C(=O)OCc2ccccc2)C(c2ccc(Cl)cc2)NC(=O)N1CCCC(=O)O (stereo not drawn),-99.5*,32.2%,-5.7%,2.8%,-12.9%,16.3%
Cc1nc(-c2ccc(S(=O)(=O)N3CCN(C4c5ccccc5-c5ccccc54)CC3)s2)cs1,-8.8,?,56.2µM*,-28.8%,-12.2%,·
Oc1c(CN2CCOCC2)cc(CN2CCOCC2)c(O)c1O,-23.1,6.31µM*,·,·,11.2µM*,·
CN(C)C(=O)NC1C=CS(=O)(=O)C1 (stereo not drawn),-6.2,22.8%,-41.2%,4.3%,-4.8%,-7.4%
Cc1cc(C)c(NC(=O)CSc2nc3c([nH]c4ccccc43)c(=O)n2C)c(C)c1,·,26.0%[57 µM],2.1%[59 µM],-0.1%,3.5%,·
COc1ccc(CCNC(=O)CSc2nnc(-c3ccco3)c(-c3ccco3)n2)cc1OC,·,·,8.91µM*,44.7µM*,·,·
Nc1ccc(S(=O)(=O)N2CCN(S(=O)(=O)c3ccc4c(c3)OCCO4)CC2)cc1,·,·,·,·,-5.4%,·
O=c1c(-c2ccccc2)[n+]([O-])c2ccccc2n1O,-4.1,-4.8%,?,?,?,·
Cc1cccc(NC2=C(NC(=O)c3ccccc3)C(=O)c3ccccc3C2=O)c1,-61.9*,50.1µM*,3.16µM*,28.2µM*,25.1µM*,?
